Rows were chosen to be rich in hits. Some 19% of all compounds tested hit in one or more screens of this group.
TDP1 cell noCPT – qHTS for Inhibitors of human tyrosyl-DNA phosphodiesterase 1 (TDP1): qHTS in cells in absence of CPT | DT40 Tdp1-/- hTDP1 cells, no CPT, ATP luminescence, 48 h | 420,000 compounds, 15% hits | AID 686978, 2013 | Potency, µM (highest dose often 46.2 µM), inactives show at the highest dose activity change, negative = growth inhibition, most hits filed as inhibitors; further: potency means the concentration at half of the fitted maximal effect; nearly all actives have a fitted effect of over 55% in size
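Camptothecin absent (DMSO only). Human TDP1-complemented DT40 knockout cells, 400 cells/well, 37 °C for minimum 48 hr; ATP measured via CellTiter-Glo, 30 min dark incubation, luminescence.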
HT1080 IDH1KD tx – toxicity to HT-1080 IDH1 knockdown cells (counter line); HT-1080 IDH1 knockdown viability, ATP luminescence, 48 h; Potency, µM (titrated, usually from 46.1 µM), for inactives: at the highest dose activity, negative = toxicity, most hits filed as cytotoxic; 360,000 compounds, 2% hits; AID 686971;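 further: potency means the concentration at half of the fitted maximal effect; 0% = DMSO wells and -100% = cell-free medium wells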
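In this qHTS, HT-1080 cells depleted of IDH1 are exposed for 48 h at 37 °C to compound titrations. Toxicity is scored from CellTiter-Glo luminescence, with DMSO as full viability and medium alone as none.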
TDP1 cell CPT – growth inhibition of DT40 Tdp1-/-;hTDP1 cells with camptothecin (screen for TDP1 inhibitors); Potency, µM (series often up to 46.2 µM), inactives show at the top dose activity change, negative = growth inhibition, most hits filed as inhibitors; AID 686979; chicken DT40 Tdp1-/-;hTDP1 cells + 20 nM CPT, ATP luminescence, 48 h; 420,000 compounds, 12% hits; further: potency means the concentration at half of the fitted maximal effect; nearly all actives have a fitted effect of over 55% in size
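Chicken DT40 Tdp1-/- cells stably complemented with human TDP1 were seeded at 400 cells/well in medium containing 20 nM camptothecin, exposed to pin-transferred compounds, and grown at 37 °C for at least 48 hr. Viability was read as ATP luminescence.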
HT1080-NT tox – kills 2HG-producing HT-1080-NT fibrosarcoma cells; HT-1080-NT fibrosarcoma viability, CellTiter-Glo ATP luminescence, 48 h; Potency, µM (titrated, usually from 46.1 µM), inactives show top-dose activity, negative = less viability, hits mostly cytotoxic; 360,000 compounds, 1.6% hits;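 further: NT is the 2HG producing partner of a matched IDH1 knockdown line; potency means the concentration at half of the fitted maximal effect; 0% = DMSO-treated cells and -100% = media-only wells without cells; nearly all actives have a fitted effect of over 55% in size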
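Viability of the 2HG-overproducing fibrosarcoma line after 48 hours of compound exposure at 37 degrees C was determined by luminescence with CellTiter-Glo, and concentration-effect curves were then fitted and categorized.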
IL1B secr inh – blocks inflammasome-driven IL-1 beta release | 360,000 compounds, 4.7% hits | THP-1 LPS/ATP IL-1B secretion, AlphaLISA, 16 h; active compounds read low | AID 743279 | activity change, % at 57.5 µM; in the data active means activity change below about -50%; inconclusive means mostly about -30% to -49%
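THP-1 cells pretreated 1 hr with compounds (up to 57.5 uM final), then stimulated with LPS (250 ng/mL final) plus ATP (1.25 mM final); secreted IL-1B measured by AlphaLISA after 16 hr, decreased signal indicating inhibition.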
* = called active by the depositor; ? = inconclusive; . = no result given; [ ] = remark or other dose. Unless noted, the call rests on the fitted dose curve; in most records, active means well fitted curve in the direction sought with a large enough effect; inconclusive means small, poorly fitted or top-dose-only effect, or another doubt; inactive means no such curve, though single readings can be large; an effect the other way counts as inactive or inconclusive. Unless noted, on the % scale 0 is the no-effect control and ±100 the full control effect.

SMILES	TDP1 cell noCPT	HT1080 IDH1KD tx	TDP1 cell CPT	HT1080-NT tox	IL1B secr inh
Cc1cc(NCCCO)n2nc(-c3cccs3)cc2n1	2.9%	-2.0%	26.9%	2.9%	.
CCCn1c(CCC(=O)Nc2cc(OC)cc(OC)c2)nc2cccnc21	23.1µM*	.	?	.	.
CC1(c2nnnn2Cc2ccccc2)CCC(=O)N1CCCn1ccnc1 (stereo unspecified)	-7.5%	14.5%	-13.5%	3.0%	-1.2
CC1(C)CC(NC(=O)c2coc(=O)c(Br)c2)CC(C)(C)N1	0.517µM*	4.9%	0.326µM*	10.2%	-14.8
CCOc1ccc(CCNC(=O)c2cccc(S(=O)(=O)N3CCCCC3)c2)cc1OCC	7.31µM*	-28.1%	13µM*	-10.9%	-29.9
Cc1ccc(NC(=O)C2CC2C)cc1S(=O)(=O)N1CCOCC1 (stereo unspecified)	-21.3%	1.6%	-6.4%	-13.0%	10.8
O=C(Nc1ccc(Cl)c(C(F)(F)F)c1)[C@@H]1CC=C[C@@H]2CCN(C3CC3)C(=O)[C@@H]21	?	8.9%	?	10.6%	-8.9
Cc1ccc(Nc2ncc3c(=O)[nH][nH]c(=O)c3n2)cc1	-2.9%	1.1%	7.8%	1.4%	17.8
CC(NC(=O)c1ccccc1NC(=O)CN1CCN(c2ccccc2O)CC1)c1ccccc1 (stereo unspecified)	?	1.9%	?	3.7%	13.4
Cc1ccc(S(=O)(=O)N2CCN(C(=O)c3cc(S(=O)(=O)N(C)C)ccc3N3CCCC3)CC2)cc1	-28.8%	5.0%	-11.5%	1.7%	-16.2
Oc1ccc(Nc2nc(-c3ccc(O)cc3)cs2)cc1	5.01µM*	?	11.2µM*	?	?
COCC(=O)N(Cc1cc2ccccc2[nH]c1=O)c1ccccc1OC	-14.0%	11.7%	2.5%	9.3%	15.0
COCc1cc(C)nc(OCC(=O)N/N=C/c2ccc(C)o2)c1C#N	5.9%	4.3%	-3.3%	8.9%	-5.9
CCN(CC)CCCNC(=O)c1ccc2c(Cl)c3c(nc2c1)CCCC3	16.4µM*	29.1µM*	25.9µM*	23.1µM*	.
CN(C)S(=O)(=O)N1CCC(Oc2ccc(C(=O)N3C[C@@H]4CCC[C@H]3C4)cc2)CC1	?	-1.0%	16.4µM*	1.4%	12.5
CCOC(=O)c1c(-c2ccc(C)o2)csc1N	-7.5%	-1.3%	-7.1%	0.0%	-11.4
Clc1ccc(Nc2nc(-c3ccncc3)cs2)cc1	3.7%	8.5%	-19.6%	-0.8%	-12.8
Oc1ccc(-c2csc(Nc3cccc4ccccc34)n2)cc1O	8.2µM*	-4.0%	0.92µM*	-12.3%	5.4
COC(=O)[C@]12CCCCC=C1N(CCc1ccc(OC)c(OC)c1)C(=O)[C@H](CC(=O)NCc1ccc(C)o1)C2	?	22.0%	16.4µM*	12.1%	-10.8
COc1ccccc1-n1cc(-c2ccc(Br)cc2)[nH]c1=S	13µM*	-28.5%	16.4µM*	-0.9%	4.1
c1cc2c(cc1-c1csc(NNC3=NCCCCC3)n1)OCCO2	4.61µM*	-13.6%	3.26µM*	-26.6%	-101.5*
CCOC(=O)c1sc(N2C(=O)c3oc4ccccc4c(=O)c3C2c2ccc(C(C)(C)C)cc2)nc1C (stereo unspecified)	-0.2%	.	7.3%	.	.
CCCCc1noc2c1/C(=N\O)CC(c1ccccc1)C2 (stereo unspecified)	-24.0%	11.3%	-24.7%	9.2%	-5.6
COC(CN(C(=O)CCl)C(C(=O)NC1CCCC(C)C1C)c1ccc(C)cc1)OC (stereo unspecified)	20.6µM*	-0.9%	5.17µM*	-0.9%	-100.0*
COc1ccc(Cn2ccc3nc(C)c(C(=O)Nc4ccc(F)cc4)cc3c2=O)cc1	-17.2%	.	-9.5%	.	.
SMILES	TDP1 cell noCPT	HT1080 IDH1KD tx	TDP1 cell CPT	HT1080-NT tox	IL1B secr inh
COc1ccc(C(C)(O)c2nc(-c3cncnc3)cs2)cc1 (stereo unspecified)	-19.4%	1.8%	-12.6%	15.3%	41.8
O=C(OCC(COC(=O)c1cccnc1)(COC(=O)c1cccnc1)COC(=O)c1cccnc1)c1cccnc1	-0.7%	.	4.6%	.	.
CC(=O)c1ccc(S(=O)(=O)N2CCn3cccc3C2c2ccc(C)cc2)cc1 (stereo unspecified)	?	.	20.6µM*	.	.
COc1ccc(N2CCN(C(=O)Cc3ccc(OC)c(OC)c3)CC2)cc1	16.4µM*	-16.1%	8.2µM*	-13.7%	-1.9
COc1cccc(-c2cc(C(=O)N/N=C/c3ccco3)c3ccccc3n2)c1	0.92µM*	-0.1%	?	-13.4%	-23.7
COc1ccc(CCNC(=O)CSc2nc3ccccc3nc2Cc2ccc(Cl)cc2)cc1OC	-20.9%	.	-24.5%	.	.
COc1ccc(-c2cc(C(=O)NC(C)c3ccccn3)c3ccccc3n2)cc1OC (stereo unspecified)	20.6µM*	0.2%	23.1µM*	-2.5%	-15.2
Cc1ccc(CSCC(=O)N2CCN(c3ccc(F)cc3)CC2)cc1	23.1µM*	?	25.9µM*	1.7%	-17.2
COc1ccc(C(=O)Nc2ccc(Cn3ccnc3)cc2)cc1OC	-4.2%	?	20.7%	?	-13.6
COC(=O)C1=C(C(=O)OC)SC2(S1)C(C(=O)OC)=C(C(=O)OC)SC1=C2c2cccc(C)c2NC1(C)C	23.1µM*	7.08µM*	9.2µM*	3.98µM*	-7.4
C=CCN(c1ccccc1)S(=O)(=O)c1cccc(C(=O)NC2CCN(Cc3ccccc3)CC2)c1	18.4µM*	-14.8%	13µM*	-5.3%	-53.6*

Compound activity from PubChem BioAssay.
